Shown are actives, neighbours in structure and some others; about 0.37% of the full set was active somewhere.
Cdc42 wt GTP: changes GTP binding to wildtype human Cdc42; P60953; percent activity (GTP binding), % at 10 µM; AID 761; GST-Cdc42 beads, Bodipy-GTP binding, flow cytometry; actives lie on both sides; actives 0.2% (n = 190,000);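 active = percent activity GTP binding at least 20 points away from the 100% baseline, either down as inhibitor or up as activator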;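 note: median bead fluorescence of bound Bodipy-FL-GTP at 100 nM; 0% = excess unlabeled GTP control and 100% = no compound control; below 100% means less GTP binding so inhibitor and above means activator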
Target sequence (P60953 whole entry, looked up): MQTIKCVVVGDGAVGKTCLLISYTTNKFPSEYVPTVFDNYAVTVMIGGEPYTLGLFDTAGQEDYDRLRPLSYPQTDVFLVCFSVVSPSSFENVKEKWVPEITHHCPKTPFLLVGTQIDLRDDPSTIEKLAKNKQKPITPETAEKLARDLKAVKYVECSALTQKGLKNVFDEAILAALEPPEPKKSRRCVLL
Rac1 act GTP bind: modulators of GTP binding to human Rac1 activated mutant; P63000; percent activity (GTP binding), % at 10 µM; GST-Rac1 activated beads, fluorescent GTP binding, flow cytometry; actives lie on both sides; 100% means binding = to untreated wells; actives 0.11% (n = 190,000); AID 764;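 active = GTP binding at least 20 percentage points away from the 100% baseline, in either direction, so actives lie on both sides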
Rab7 wt GTP bind: modulators of GTP binding to dog Rab7 wildtype GTPase; GST-Rab7 beads, fluorescent GTP binding, flow cytometry; actives lie on both sides; untreated = 100%, excess cold GTP = 0%; GTP binding activity (percent of control), % at 10 µM; actives 0.055% (n = 190,000); AID 758;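 active = fluorescent GTP binding to Rab7 beads changed by at least 20 points from the 100% baseline, either direction, mostly lower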;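 note: median green fluorescence of bound Bodipy-FL-GTP per Rab7 bead population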
HRas wt GTP bind: modulators of GTP binding to human HRas wildtype. P01112. GTP binding activity, % at 10 µM. actives 0.14% (n = 190,000). GST-Ras wt beads, Bodipy-FL-GTP binding, flow cytometry; actives lie on both sides. AID 759;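 active = GTP binding activity at least 20% away from the 100% baseline, either lowered as inhibitor or raised as activator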;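 note: 0% = unlabeled GTP competition control and 100% = no-compound control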
Target sequence (P01112 whole entry, looked up): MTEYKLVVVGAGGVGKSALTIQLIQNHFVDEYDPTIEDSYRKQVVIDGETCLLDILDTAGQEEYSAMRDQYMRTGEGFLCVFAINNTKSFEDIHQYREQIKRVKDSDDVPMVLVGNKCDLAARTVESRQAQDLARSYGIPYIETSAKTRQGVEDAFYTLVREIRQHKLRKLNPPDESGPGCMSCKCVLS
Rac1 wt modul: alters GTP binding to wildtype human Rac1; P63000; GST-Rac1 beads, fluorescent GTP binding, flow cytometry; actives lie on both sides; 0 = cold GTP competed, 100 = untreated; GTP binding activity (% of control), % at 10 µM; actives 0.27% (n = 190,000);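 active = GTP binding activity at least 20 points away from the 100% control level, either lower or higher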
Rab2 wt GTP: changes GTP binding to wildtype dog Rab2A, up or down; P61105; GST-Rab2 wt beads, Bodipy-GTP binding, flow cytometry; GTP binding activity, % at 10 µM; actives 0.19% (n = 190,000); AID 760;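 active = GTP binding activity at least 20 points away from 100%, either lowered or raised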;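 note: 0% = beads with excess unlabeled GTP and 100% = no-compound control corrected for plate trend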
* = called active by the depositor; [ ] = remark or other dose.

SMILES | Cdc42 wt GTP | Rac1 act GTP bind | Rab7 wt GTP bind | HRas wt GTP bind | Rac1 wt modul | Rab2 wt GTP
O=C(O)c1ccccc1OCc1ccccc1Br | 139*[activator] | 126*[activator] | 120*[activator] | 122*[activator] | 142*[activator] | 129*[activator]
Nc1c([N+](=O)[O-])cc(-c2cnc[nH]2)cc1[N+](=O)[O-] | 77* | 88 | 94 | 78* | 84 | 77*
CCOC(=O)c1c(NC(=O)CSc2nnc(Cc3ccccc3)o2)sc(C(C)=O)c1C | 103 | 99 | 96 | 103 | 102 | 103
COc1ccc(C(=O)CSc2ccc3nnc(-c4cccnc4)n3n2)cc1 | 92 | 96 | 101 | 98 | 88 | 95
CC(=O)c1cc2c(cc1NC(=O)c1cccc(S(=O)(=O)N3CCN(C)CC3)c1)OCO2 | 83 | 89 | 98 | 84 | 78* | 82
CCn1c(=N)c(S(=O)(=O)c2ccccc2)cc2c(=O)n3ccccc3nc21 | 88 | 94 | 95 | 91 | 87 | 89
OCCC1CN(Cc2ccccc2O)CCN1CCc1ccccc1 (stereo unspecified) | 16* | 13* | 10* | 18* | 12* | 16*
O=C(Nc1ccc(Cl)cc1Cl)N1CCN(c2ncccn2)CC1 | 95 | 94 | 94 | 94 | 97 | 95
CNc1cncc(C(=O)O)c1 | 99 | 97 | 98 | 98 | 99 | 100
COc1ccccc1OCCn1cc(C#N)c2ccccc21 | 103 | 97 | 97 | 100 | 107 | 103
CNc1nc(-c2ccc3c(c2)CCN3S(=O)(=O)c2ccccc2)c(C)s1 | 98 | 95 | 105 | 103 | 104 | 98
Cc1cccc(Nc2nc(NCc3ccco3)c3ccccc3n2)c1 | 84 | 85 | 79* | 85 | 88 | 72*
N=C1/C(=C\c2ccc(SCc3ccco3)o2)C(=O)N=C2SC=NN12 | 72* | 81 | 88 | 74* | 76* | 77*
COc1cc(/C=N/Nc2ccccc2C(F)(F)F)ccc1O | 90 | 93 | 103 | 94 | 94 | 97
CC(C)C(=O)N1CCN(c2ccccc2NC(=O)c2cccc(Cl)c2)CC1 | 116 | 108 | 108 | 112 | 121*[activator] | 111
ClCC1CN(Cc2ccccc2Cl)CCO1 (stereo unspecified) | 95 | 95 | 103 | 97 | 97 | 101
NC(=S)N=Nc1c(O)[nH]c2c(Br)cc(Br)cc12 | 75* | 84 | 93 | 75* | 71* | 74*
CC(=O)OC(C(=O)NC1CCCCC1)c1ccc(Cl)c(Cl)c1 (stereo unspecified) | 35* | 31* | 22* | 35* | 29* | 33*
CCCOc1ccc(S(=O)(=O)N2CCOCC2)cc1[N+](=O)[O-] | 99 | 95 | 104 | 98 | 100 | 101
CC/C(O)=C(/C#N)c1nnc2n1CCCCC2 | 103 | 100 | 102 | 101 | 104 | 102
NC(=O)COC(=O)c1cccc2c1-c1ccccc1C2=O | 78* | 85 | 92 | 81 | 72* | 78*
Cc1ccc(-n2c(C)nn(Cc3ccc([N+](=O)[O-])cc3)c2=O)cc1 | 94 | 95 | 103 | 101 | 99 | 98
COc1ccccc1C(=O)Nc1nc(-c2ccc3c(c2)OCCO3)cs1 | 78* | 78* | 94 | 87 | 78* | 81
CS(=O)(=O)N1CCN(C(=O)C2c3ccccc3Oc3ccccc32)CC1 | 116 | 102 | 103 | 111 | 121*[activator] | 112
COc1cc(/C=N/NC(=O)C(Cc2c[nH]c3ccccc23)NC(=O)OCC(C)C)cc([N+](=O)[O-])c1O (stereo unspecified) | 89 | 88 | 91 | 88 | 88 | 87
SMILES | Cdc42 wt GTP | Rac1 act GTP bind | Rab7 wt GTP bind | HRas wt GTP bind | Rac1 wt modul | Rab2 wt GTP
CCN(CC)c1ccc(-c2nn3c(-c4cccnc4)nnc3s2)cc1 | 72* | 84 | 88 | 73* | 83 | 73*
OCCNc1ncnc2c1sc1nc(N3CCOCC3)c3c(c12)CCC3 | 91 | 94 | 91 | 91 | 94 | 86
Cc1ccc(NS(=O)(=O)c2cc(NC(=O)c3ccc4c(c3)NC(=O)CS4)ccc2Cl)c(C)c1 | 113 | 102 | 113 | 116 | 110 | 129*[activator]
CCOc1ccccc1C(=O)Nc1cccc(-c2ccc3nncn3n2)c1 | 73* | 88 | 92 | 78* | 73* | 75*
Cc1ccc(OCCn2cnc3cc([N+](=O)[O-])ccc3c2=O)cc1 | 79* | 87 | 100 | 82 | 90 | 79*
CSCCC(NC(=O)/C(=C\c1ccc(Cl)cc1)NC(=O)c1ccccc1)C(=O)O (stereo unspecified) | 94 | 93 | 99 | 96 | 103 | 98
NC(=S)N=Nc1c(O)[nH]c2ccccc12 | 92 | 96 | 95 | 86 | 87 | 84
O=C(O)c1ccc(/C=N/NC(=O)c2cc(-c3ccc4c5c(cccc35)CC4)n[nH]2)cc1 | 78* | 91 | 92 | 84 | 76* | 80
O=C(O)c1cccc(-n2c(-c3cnccn3)n[nH]c2=S)c1 | 94 | 97 | 98 | 98 | 97 | 96
CNC(=S)N=Nc1c(O)[nH]c2ccccc12 | 80 | 84 | 85 | 79* | 69* | 72*
COc1ccc(-c2cc(C#N)nc(N3CCN(C)CC3)n2)cc1 | 102 | 101 | 98 | 101 | 107 | 103
Cc1cc2[nH]c3c(c[n+](C)c4ccccc34)c2cc1C | 85 | 94 | 94 | 87 | 76* | 87
O=C(O)CC/C(=C\c1ccccc1[N+](=O)[O-])c1nc2ccccc2s1 | 73* | 74* | 90 | 80 | 81 | 76*
CC1=CC(=C(C#N)C#N)C=C(C)N1CCC(C)C | 96 | 93 | 106 | 98 | 99 | 102
COc1cccc(-c2nnc3sc(-c4ccco4)nn23)c1 | 107 | 102 | 102 | 103 | 107 | 103
Cc1nc2ncccn2c1-c1csc(Nc2ccc(N(C)C)cc2)n1 | 92 | 92 | 107 | 92 | 90 | 93
Cc1ccc(NC(=S)Nc2ccc(OC(F)F)c(Cl)c2)cc1F | 98 | 100 | 103 | 99 | 101 | 100
CCN(C(=O)COC(=O)/C=C/c1ccccc1)C1CCCCC1 | 95 | 93 | 97 | 94 | 93 | 97
NC(=O)c1c(NC(=O)c2ccncc2)sc2c1CCCC2 | 85 | 92 | 94 | 88 | 87 | 86
CCn1c(=O)n(CC(=O)Nc2ccc(F)cc2)c(=O)c2ccccc21 | 104 | 102 | 107 | 103 | 103 | 101
COc1cc(/C=N/NC(=O)C(Cc2c[nH]c3ccccc23)NC(=O)OCc2ccccc2)cc([N+](=O)[O-])c1O (stereo unspecified) | 83 | 82 | 83 | 80 | 78* | 77*

Source: PubChem (NMMLSC)
